Read-out in experiment [1]: Actin alpha 1 (ACTA1), ACTA1 (gene 58)
Kind of experiment: BSK_MyoF_ACTA1: BioMAP Diversity Plus: MyoF Assay for Actin alpha 1 (ACTA1) Biomarker Activity (AID 2284244). Conditions: primary human lung fibroblasts. The method in brief:
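alpha-SMA levels read by ELISA against DMSO baseline, 24 h post-dose, in primary human lung fibroblasts. Parallel cultures stained with 0.1% SRB after 10% TCA fixation (560 nm) to flag overt cytotoxicity.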

Read-out in experiment [2]: Interleukin 2 (IL2), IL2 (gene 3558)
Kind of experiment: BSK_BT_xIL2: BioMAP Diversity Plus: BT Assay for Interleukin 2 (IL2) Biomarker Activity (AID 2284245). Conditions: primary human B cells with PBMC. The method in brief: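 Secreted IL-2 was read by Luminex xMAP from B cells co-cultured with PBMC (human primary) 24 h post-dosing; activity was analysed as gain of signal relative to DMSO vehicle.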

Read-out in experiment [3]: Basic fibroblast growth factor (bFGF), FGF2 (gene 2247)
Nature of the experiment: BSK_MyoF_bFGF: BioMAP Diversity Plus: MyoF Assay for Basic fibroblast growth factor (bFGF) Biomarker Activity (AID 2284246). Conditions: primary human lung fibroblasts. The method in brief:
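bFGF was measured by ELISA in primary human lung fibroblasts 24 h after chemical addition. Signal was analysed as positive-direction change relative to DMSO baseline.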

Read-out in experiment [4]: Collagen IV, COL4A1 (gene 1282)
Kind of experiment: BSK_MyoF_CollagenIV: BioMAP Diversity Plus: MyoF Assay for Collagen IV Biomarker Activity (AID 2284247). Conditions: primary human lung fibroblasts. The method in brief: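 Collagen IV quantified by ELISA in human lung fibroblast cultures 24 h after chemical treatment, with DMSO as baseline. Parallel SRB staining (0.1% SRB after TCA fixation, 560 nm) flags overt cytotoxicity.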

Read-out in experiment [5]: Monokine induced gamma interferon (MIG), CXCL9 (gene 4283)
Kind of experiment: BSK_KF3CT_MIG: BioMAP Diversity Plus: KF3CT Assay for Monokine induced gamma interferon (MIG) Biomarker Activity (AID 2284248). Conditions: primary human keratinocytes with fibroblasts. The method in brief:
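ELISA read-out of MIG after 24 h chemical exposure of human skin primary co-culture (keratinocytes, foreskin fibroblasts). Gain of signal relative to DMSO negative control was analysed.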

Read-out in experiment [6]: Vascular cell adhesion molecule 1 (VCAM1), VCAM1 (gene 7412)
Kind of experiment: BSK_BF4T_VCAM1: BioMAP Diversity Plus: BF4T Assay for Vascular cell adhesion molecule 1 (VCAM1) Biomarker Activity (AID 2284249). Conditions: primary human bronchial epithelial cells with fibroblasts. The method in brief:
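Cell-surface VCAM-1 quantified by ELISA after 24 h chemical exposure of human bronchial epithelial/dermal fibroblast co-cultures, with SRB staining in parallel wells for cytotoxicity; DMSO baseline, positive-direction fitting.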

Read-out in experiment [7]: Collagen I, COL1A1 (gene 1277)
Kind of experiment: BSK_hDFCGF_CollagenI: BioMAP Diversity Plus: hDFCGF Assay for Collagen I Biomarker Activity (AID 2284250). Conditions: primary human foreskin fibroblasts. The method in brief: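 Collagen I quantified by ELISA 24 h after chemical dosing of human dermal fibroblast primary cells, with parallel SRB staining (0.1%, TCA-fixed, 560 nm) for overt cytotoxicity.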

Read-out in experiment [8]: Interferon-inducible T-cell alpha chemoattractant (ITAC), CXCL11 (gene 6373)
Kind of experiment: BSK_hDFCGF_ITAC: BioMAP Diversity Plus: hDFCGF Assay for Interferon-inducible T-cell alpha chemoattractant (ITAC) Biomarker Activity (AID 2284251). Conditions: primary human foreskin fibroblasts. The method in brief:
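I-TAC levels were read by ELISA on human dermal foreskin fibroblast primary cultures 24 h after dosing, analysed against DMSO in the positive direction. Cytotoxicity was assessed alongside by sulforhodamine B total-protein staining.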

Read-out in experiment [9]: Plasminogen activator inhibitor-1 (PAI1), SERPINE1 (gene 5054)
Nature of the experiment: BSK_KF3CT_PAI1: BioMAP Diversity Plus: KF3CT Assay for Plasminogen activator inhibitor-1 (PAI1) Biomarker Activity (AID 2284252). Conditions: primary human keratinocytes with fibroblasts. Summed up:
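PAI-1 levels quantified by ELISA after 24 h compound exposure of primary human skin keratinocytes co-cultured with fibroblasts. Activity is the gain relative to DMSO; cytotoxicity tracked in parallel cultures via SRB staining.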

Read-out in experiment [10]: Monocyte Chemoattractant Protein-1 (MCP1), CCL2 (gene 6347)
Kind of experiment: BSK_IMphg_MCP1: BioMAP Diversity Plus: IMphg Assay for Monocyte Chemoattractant Protein-1 (MCP1) Biomarker Activity (AID 2284253). Conditions: primary human endothelial cells with macrophages. The method in brief: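 ELISA readout of MCP-1 at 24 hours in IMphg co-cultures of venular endothelial cells and macrophages, normalised to DMSO; parallel cultures stained with sulforhodamine B for overt cytotoxicity.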

The text below walks through data of PubChem BioAssay (EPA / NIEHS).

“And” between values parts separate entries of the source, which are not always exact repeats. Equal entries are not always repeated. Some structures have more than one record in an assay (separate samples or runs), and their calls can disagree. The source made the active and inactive calls. The calls were made as follows: active = hit-call score of the fitted dose curve at least 0.9, where 1 is the maximum; inactive = score below 0.9.

The AC50 is the midpoint of the concentration-response curve, whichever way the signal moves. Take `O=C1OC2(c3ccccc31)c1cc(I)c(O)c(I)c1Oc1c2cc(I)c(O)c1I`: the outcome in experiment [1] and in [2] was inactive. Further, the results for the AC50 in [3] and in experiment [4] were 9.75 µM (active) and 3.8 µM (active), respectively.
In the case of `Cc1cccc2c1ccc1ccccc12`, the result in experiment [1], in [2], in experiment [3] and in [4] was inactive.
As to `C=COC(=O)C(C)(C)CCCCCC`, the figures for the AC50 in [1], in experiment [3] and in experiment [4] were 34.3 µM (active), 34.8 µM (active) and 29.7 µM (active), respectively. Besides, the outcome in [2] was inactive.
With `C=CC(=C)CC/C=C(\C)CCC=C(C)C`, the result in experiment [1], in experiment [2], in experiment [3] and in [4] was inactive.
`Cc1ccc(N=Nc2c(O)ccc3ccccc23)c(C)c1`: the result in experiment [1], in experiment [2], in experiment [3] and in experiment [4] was inactive.
With `O=C(NCc1ncc(C(F)(F)F)cc1Cl)c1c(Cl)cccc1Cl`, the result in experiment [1], in experiment [3] and in experiment [4] was inactive. The AC50 in experiment [2] is 32.1 µM (active).
As for `OCCN1CN(CCO)CN(CCO)C1`, the result in [1], in experiment [3] and in experiment [4] was inactive. The AC50 in experiment [2] is 31.3 µM (active).
With `CCCCC(CC)C(=O)OCCOCCOCCOCCOC(=O)C(CC)CCCC` (configuration not stated), the outcome in [1], in experiment [3] and in experiment [4] was inactive. In experiment [2], the half-maximal activity concentration (AC50) was 0.016 µM (active).
As for `CN(C)c1ccc(C(=C2C=CC(=[N+](C)C)C=C2)c2ccccc2)cc1`, the AC50 in experiment [1] was 1.06 µM (active); in experiment [2] it was 0.432 µM (active); in experiment [3] it was 0.647 µM (active); in [4] it was 1.55 µM (active).
In the case of `COC1=CC(=O)C[C@@H](C)[C@]12Oc1c(Cl)c(OC)cc(OC)c1C2=O`, the outcome in experiment [1], in [2], in experiment [3] and in [4] was inactive.
Turning to `O=C(NO)c1ccccc1`, the outcome in experiment [1], in experiment [3] and in [4] was inactive. Besides, the AC50 in [2] was 19.2 µM (active).
For `C=CC(C)(CCC=C(C)C)OC(C)=O` (configuration not stated), the result in experiment [1], in experiment [2], in experiment [3] and in experiment [4] was inactive.
For `COc1cccc(O)c1`, the outcome in [1], in experiment [2], in [3] and in experiment [4] was inactive.
On to `CCCCCc1ccc(O)cc1`, for which the results for the AC50 in [1], in [3] and in experiment [4] were 11.3 µM (active), 28 µM (active) and 20 µM (active), respectively. Further, the outcome in [2] was inactive.
Consider `O=C(CC(=O)C(F)(F)C(F)(F)C(F)(F)F)c1cccs1`, for which the AC50 in experiment [1] is 7.95 µM (active); in [2], 55.6 µM (active) and 46.2 µM (active); in experiment [4], 8.25 µM (active); in [6], 20.6 µM (active) and 19.3 µM (active); in experiment [7] it was 8.04 µM (active); in [8] it was 7.8 µM (active). Besides, the concentration at half-maximal activity (AC50) is 18.7 µM (active) in experiment [9]; 27.7 µM (active) and 25.5 µM (active) in experiment [10]. The result in [1], in [3], in experiment [4], in [5], in experiment [7] and in experiment [8] was inactive. In addition, in [9], the result was inactive.
On to `CC1=NN(c2ccccc2)C(=O)C1`, for which the result in experiment [1], in experiment [2], in experiment [3] and in experiment [4] was inactive.
For `NC(=NCCCCCCN=C(N)/N=C(\N)Nc1ccc(Cl)cc1)/N=C(\N)Nc1ccc(Cl)cc1`, the concentration at half-maximal activity (AC50) in experiment [1] is 4.86 µM (active); in [2] it was 8.05 µM (active); in experiment [3], 9.23 µM (active); in experiment [4], 8.69 µM (active).
Consider `O=C1c2ccc(O)c(O)c2C(=O)c2c(O)ccc(O)c21`, for which the result in [1], in experiment [2], in experiment [3] and in experiment [4] was inactive.
For `Oc1cc2ccccc2cc1O`, the result in experiment [1], in experiment [2], in experiment [3] and in experiment [4] was inactive.
`O=C(O)C(F)(F)OC(F)(F)C(F)(F)OC(F)(F)C(F)(F)OC(F)(F)C(F)(F)C(F)(F)C(F)(F)F`: the AC50 in experiment [1] was 4.11 µM (active); in experiment [2], 44.9 µM (active); in experiment [3] it was 16.8 µM (active) and 14 µM (active); in experiment [5] it was 29.6 µM (active) and 27.5 µM (active); in experiment [6], 7.4 µM (active) and 6.87 µM (active); in experiment [7] it was 30 µM (active). Further, the half-maximal activity concentration (AC50) in experiment [8] was 11.1 µM (active) and 11.3 µM (active); in experiment [9], 15.9 µM (active) and 18.7 µM (active); in [10], 38.2 µM (active) and 24 µM (active). Moreover, the result in [1], in experiment [2] and in experiment [4] was inactive.
In the case of `CCOC(=O)CN[C@@H](C(=O)N1CC[C@H]1C(=O)NCc1ccc(/C(N)=N/O)cc1)C1CCCCC1`, the outcome in experiment [1], in experiment [2], in experiment [3] and in [4] was inactive.
In the case of `Oc1c(Cl)cc(Cl)cc1Sc1cc(Cl)cc(Cl)c1O`, the AC50 in [5] is 2.92 µM (active) and 2.86 µM (active); in experiment [7], 1.32 µM (active) and 960 nM (active); in experiment [8], 1.25 µM (active) and 1.44 µM (active); in experiment [9] it was 1.67 µM (active) and 1.83 µM (active).
For `CC[N+](CC)(CC)Cc1ccccc1`, the outcome in experiment [1], in [2], in experiment [3] and in experiment [4] was inactive.
Consider `CN(CCO)S(=O)(=O)C(F)(F)C(F)(F)C(F)(F)C(F)(F)C(F)(F)C(F)(F)C(F)(F)C(F)(F)F`, for which the result in [1], in experiment [2], in experiment [3], in [4], in [5] and in experiment [6] was inactive. For the same compound, the outcome in experiment [8], in experiment [9] and in [10] was inactive. The AC50 in experiment [7] was 1.65 µM (active) and 879 nM (active); in [9] it was 0.0715 µM (active).
